Data from PubChem BioAssay.
Records with an inconclusive call do not appear. Active and inactive are the calls of the source. Cut-off not given; nearly all actives show AC50 up to about 27 µM.

Assay: viability loss in pontine glioma line – cell-based, JHH-DIPG-1, MIPE4.0, CellTiter-Glo, qHTS, dose response (AID 1347062);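 on AC50: cells exposed to compound for two days before readout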
Conditions: JHH-DIPG-1 viability, CellTiter-Glo ATP luminescence
In the case of O=C(Nc1ccc([N+](=O)[O-])cc1Cl)c1cc(Cl)ccc1O, the AC50 is reported as 1.66 µM (active). In the case of CNC[C@H](O)c1cccc(O)c1, the outcome is reported as “inactive”. In the case of O=NN(CCCl)C(=O)NCCCl, the outcome is reported as “inactive”. In the case of COc1ccnc(CS(=O)c2nc3ccc(OC(F)F)cc3[nH]2)c1OC (centres undefined), the outcome is reported as “inactive”. With COc1ccc2cc3[n+](cc2c1OC)CCc1cc2c(cc1-3)OCO2 the AC50 was 4.18 µM (active). In the case of CN(Cc1cc(Br)cc(Br)c1N)C1CCCCC1, the outcome is reported as “inactive”. In the case of O=C(NC(Cc1cc(=O)[nH]c2ccccc12)C(=O)O)c1ccc(Cl)cc1 (centres undefined), the outcome is reported as “inactive”. With NC(=O)NO the AC50 was 0.526 µM (active). With Cc1ccc(S(=O)(=O)NC(=O)NN2CC3CCCC3C2)cc1 (centres undefined) the AC50 was 20.9 µM (active). For CCOC(=O)C(C)(C)Oc1ccc(Cl)cc1, the outcome was “inactive”. With CC(=O)Oc1ccccc1C(=O)O the outcome was “inactive”. For NC(=O)c1ncn([C@@H]2O[C@H](CO)[C@@H](O)[C@H]2O)n1, the outcome was “inactive”. In the case of CN(C)c1ccc(C(=C2C=CC(=[N+](C)C)C=C2)c2ccc(N(C)C)cc2)cc1, the AC50 is reported as 0.235 µM (active). With Cn1cnc2c1c(=O)[nH]c(=O)n2C the AC50 was 23.5 µM (active). In the case of COc1ccc(CCN(C)CCCC(C#N)(c2ccc(OC)c(OC)c2)C(C)C)cc1OC (centres undefined), the outcome is reported as “inactive”. For O=c1oc2c(O)c(O)cc3c(=O)oc4c(O)c(O)cc1c4c23, the outcome was “inactive”. For CN(C)CCc1c[nH]c2ccc(CS(=O)(=O)N3CCCC3)cc12, the outcome was “inactive”. In the case of COc1cc([C@H]2Oc3cc([C@H]4Oc5cc(O)cc(O)c5C(=O)[C@@H]4O)ccc3O[C@@H]2CO)ccc1O, the outcome is reported as “inactive”. For C/C=C(/C(=C/C)c1ccc(O)cc1)c1ccc(O)cc1, the outcome was “inactive”.
